The first assay has as its target TBC1D7. In words: pooled miR-30 sensor sort-seq; sequence = guide strand. The settings on record: shRNA.
Consider TTCTTTTCTTCAACTCCACGAA, for which the sensor-assay potency score (higher = more potent) is -0.5.
The same measure, in the same setting: as for TTTGTTATCTTCTCTGCACTGT, the figure is 0.575; as for AAGAACACAATGCTCACTGTGG, -0.247.
For TTCGACAGCTACAAAAACTAGG, the sensor-assay potency score (higher = more potent) was -0.269.
For the sequence TTACGATACATCATCACCTTGG, the sensor-assay potency score (higher = more potent) worked out at 0.3.

Another assay addresses TBPL2. The description is as above. The following applies: shRNA.
TACAACTGGGCTGAACAGGGGA showed a sensor-assay potency score (higher = more potent) of 0.181.
Turning to ATAAGCAACACAATTCGTGGTT, the sensor-assay potency score (higher = more potent) was found to be 0.695.
TAAGCAACACAATTCGTGGTTT gave a sensor-assay potency score (higher = more potent) of -0.141.
TTTTAGAATAGGATAGATGTTT had a sensor-assay potency score (higher = more potent) of -0.912.
With TATGACAGCAGCAAACCTCTTT, the sensor-assay potency score (higher = more potent) is -0.118.
Regarding TTAAAATCGAGGAATCTGGCAG, the sensor-assay potency score (higher = more potent) came out at 0.087.
In turn, TCTTGCTGCAAGTCGAGACTGC yielded a sensor-assay potency score (higher = more potent) of 0.000545.
On to ATTTTCTTGCTGCAAGTCGAGA, for which the sensor-assay potency score (higher = more potent) was -1.3.
In the case of TACAATTCCACAACATTCTGAA, the sensor-assay potency score (higher = more potent) worked out at 0.364.
For TACAGTGGAAACTATATTCTGT, the sensor-assay potency score (higher = more potent) worked out at 0.659.
TTCCTGGGTAACTTCATCTGGT: the sensor-assay potency score (higher = more potent) is -0.0709.
Note: reference of the scale not given here.
